HepG2 viability = HepG2 cytotoxicity, counter-screen for TGF-b inhibitors. hit rate 0.76% among 410,000. AID 588856. Potency, µM (titrated, usually from 46.1 µM), inactives show top-dose activity change, negative = cytotoxicity, hits mostly cytotoxic. HepG2 CAGA-GFP viability, ATP luminescence, 18 h
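CellTiter-Glo luminescence gave cytotoxicity after 18 hours at 37 degrees C. The cells were HepG2 CAGA-GFP in 1% FBS DMEM, stimulated with 500 pg/mL TGF-beta after compound addition. %Activity was normalised to no-cell wells (complete cell-killing) and DMSO (no toxicity), and curves were fitted and classified.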
HT1080 IDH1KD tx = kills HT-1080 cells with IDH1 knockdown. hit rate 2% among 360,000. AID 686971. HT-1080 IDH1 knockdown viability, ATP luminescence, 48 h. Potency, µM (doses to about 46.1 µM), for the others: top-dose activity, negative = toxicity, actives largely listed as cytotoxic;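 further: 0% = DMSO wells and -100% = cell-free medium wells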
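Viability of IDH1-knockdown HT-1080 fibrosarcoma cells was assessed by CellTiter-Glo after 48 h at 37 °C with titrated compound; concentration-effect curves were classified by fit quality and response size.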
TGFb SMAD3 inh = blocks TGF-b signaling; AID 588855; Potency, µM (top dose mostly 46.1 µM), for inactives: at the top dose activity, negative = inhibition, usual class: inhibitors; HepG2 CAGA-GFP TGF-b/SMAD3 reporter, GFP fluorescence, 18 h; TGF-beta stimulated, 500 pg/mL final; hit rate 1.2% among 410,000; further: on the % scale 0 is the no-effect control and ±100 the full control effect; nearly all actives have a fitted effect of over 65% in size
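Using HEPG2 CAGA-GFP reporter cells at 1000 cells/well, we pinned test compounds, stimulated with recombinant TGF-beta (500 pg/mL final) and measured total well GFP after 18 h.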
KB-3-1 cytotox = KB-3-1 parental cell cytotoxicity. Potency, µM (titrated, usually from 46.1 µM), most hits filed as cytotoxic. hit rate 1.4% among 400,000. AID 1347075. KB-3-1 viability, CellTiter-Glo ATP luminescence, 72 h; further: on the % scale 0 is the no-effect control and ±100 the full control effect; nearly all actives have a fitted effect of over 60% in size
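Cells are dispensed, compounds pinned in, plates held at 37 °C for 72 h, then CellTiter-Glo is added and luminescence read after 10 minutes. Cell line: parental KB-3-1 in phenol-red-free DMEM, 10% FBS.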
HT1080-NT tox = kills 2HG-producing HT-1080-NT fibrosarcoma cells | hit rate 1.6% among 360,000 | AID 686970 | HT-1080-NT fibrosarcoma viability, CellTiter-Glo ATP luminescence, 48 h | Potency, µM (top dose mostly 46.1 µM), for inactives: top-dose activity, negative = less viability, hits mostly cytotoxic;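 further: NT is the 2HG producing partner of a matched IDH1 knockdown line; 0% = DMSO-treated cells and -100% = media-only wells without cells; nearly all actives have a fitted effect of over 55% in size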
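Compounds were tested in concentration-response format on HT-1080-NT cells for 48 hours at 37 degrees C. Cell viability came from CellTiter-Glo luminescence; curves were classified by r2, response magnitude and activity.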
KB-V1 MDR tox = KB-V1 MDR subline cytotoxicity; AID 1347076; KB-V1 MDR cells viability, CellTiter-Glo, 72 h; Potency, µM (titrated, usually from 46.1 µM), hits mostly cytotoxic; hit rate 3.4% among 400,000; further: on the % scale 0 is the no-effect control and ±100 the full control effect; nearly all actives have a fitted effect of over 60% in size
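Luminescent ATP read-out (CellTiter-Glo, 10 min) measures survival of drug-selected KB-V1 MDR cells after 72 h, 37 degrees C compound exposure. Medium: phenol-red-free DMEM, 10% FBS. Values from fitted concentration-response curves.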
An asterisk follows results filed as active; ! = not active in a repeat. A selection: hits, their analogues and other compounds. The true share with any hit is near 6.6%. The call rests on the fitted dose curve; in most records, active means well fitted curve in the direction sought with a large enough effect; inconclusive means small, poorly fitted or top-dose-only effect, or another doubt; inactive means no such curve, though single readings can be large; an effect the other way counts as inactive or inconclusive. Potency means the concentration at half of the fitted maximal effect.

Screening CCOC(=O)C(CC)n1nnc2sc(-c3ccccc3)cc2c1=O (configuration not stated) returned HepG2 viability 7.7%, TGFb SMAD3 inh -0.6%, KB-3-1 cytotox inactive and KB-V1 MDR tox inactive.
Screening COc1ccccc1CNC(=O)C(=O)NCC(c1ccco1)S(=O)(=O)c1ccc(C)cc1 (configuration not stated) returned HepG2 viability -2.2%, TGFb SMAD3 inh -5.0%, KB-3-1 cytotox inactive and KB-V1 MDR tox inactive.
`CCCC1=Nc2cc(C(=O)N3CCC(C(=O)OCC)CC3)ccc2Sc2ccccc21` gave HepG2 viability -9.0%, HT1080 IDH1KD tx -11.9%, TGFb SMAD3 inh 12.6µM*!, KB-3-1 cytotox inactive, HT1080-NT tox inconclusive and KB-V1 MDR tox inactive.
For CCCC1C(=O)Nc2ccccc2N1C(=O)c1ccc(C(C)(C)C)cc1 (configuration not stated) the results were HepG2 viability -89.4%, HT1080 IDH1KD tx inconclusive, TGFb SMAD3 inh inconclusive, KB-3-1 cytotox inactive, HT1080-NT tox 9.2µM* and KB-V1 MDR tox inactive.
`Oc1ccc(CN2CCN(c3ccccc3)CC2)c2cccnc12` gave HepG2 viability -34.9%, HT1080 IDH1KD tx 0.708µM*, TGFb SMAD3 inh inconclusive, KB-3-1 cytotox inconclusive, HT1080-NT tox 1.12µM* and KB-V1 MDR tox inactive.
O=C(CSc1nnc(SCc2cccc3ccccc23)s1)Nc1ccc(C(=O)O)cc1 was read as HepG2 viability 2.3%, HT1080 IDH1KD tx inconclusive, TGFb SMAD3 inh 7.6%, KB-3-1 cytotox inactive, HT1080-NT tox 16.0% and KB-V1 MDR tox inactive.
`CC(=O)Nc1ccc2nc(C3CC3)n(Cc3ccc(Cl)cc3)c(=O)c2c1` gave HepG2 viability -34.2%, HT1080 IDH1KD tx -3.2%, TGFb SMAD3 inh 0.3%, KB-3-1 cytotox inactive, HT1080-NT tox -0.7% and KB-V1 MDR tox inactive.
`COc1ccc(CC(N)c2csc(NC(=O)Nc3ccc(F)cc3)n2)cc1` (configuration not stated) gave HepG2 viability 17.8µM*, HT1080 IDH1KD tx inconclusive, TGFb SMAD3 inh 11.2µM*, KB-3-1 cytotox inactive, HT1080-NT tox inconclusive and KB-V1 MDR tox inactive.
Screening CCOc1ccc(S(=O)(=O)Nc2cccc(C(=O)N3CCN(c4ccccc4O)CC3)c2)cc1 returned HepG2 viability -50.8%, HT1080 IDH1KD tx -13.0%, TGFb SMAD3 inh inconclusive, KB-3-1 cytotox inactive, HT1080-NT tox 1.3% and KB-V1 MDR tox 20.6µM*.
`CCc1nnc2c(Nc3ccc(N(CC)CC)cc3C)nc3ccccc3n12` gave HepG2 viability -9.7%, TGFb SMAD3 inh -6.2%, KB-3-1 cytotox inactive and KB-V1 MDR tox inactive.
Screening CCOCc1nnc(NC(=O)c2cc(OC)c(OC)c(OC)c2)s1 returned HepG2 viability 0.7%, HT1080 IDH1KD tx -0.5%, TGFb SMAD3 inh 29.0%, KB-3-1 cytotox inactive, HT1080-NT tox -1.4% and KB-V1 MDR tox inconclusive.
Screening CC(=O)Nc1ccc(S(=O)(=O)Nc2cccc3cccnc23)cc1 returned HepG2 viability -28.5%, HT1080 IDH1KD tx -12.4%, TGFb SMAD3 inh -0.4%, KB-3-1 cytotox inactive, HT1080-NT tox 5.0% and KB-V1 MDR tox inconclusive.
COc1cccc(-n2c(=O)c3c(C)c(C)sc3n(CC(=O)Nc3ccccc3OC)c2=O)c1 was read as HepG2 viability -1.7%, TGFb SMAD3 inh -1.0%, KB-3-1 cytotox inactive and KB-V1 MDR tox inactive.
For CC(C)c1ccc(NC(=O)CSc2nc3ccccc3nc2N2CCCC2)cc1 the results were HepG2 viability -17.8%, HT1080 IDH1KD tx 7.5%, TGFb SMAD3 inh -2.7%, KB-3-1 cytotox inactive, HT1080-NT tox 15.5% and KB-V1 MDR tox inactive.
For NC(Cc1ccc(Cl)cc1)c1csc(NC(=O)Nc2ccccc2)n1 (configuration not stated) the results were HepG2 viability 15.8µM*, HT1080 IDH1KD tx 18.4µM*, TGFb SMAD3 inh 15.8µM*, KB-3-1 cytotox inactive, HT1080-NT tox 23.1µM* and KB-V1 MDR tox inactive.
Screening COc1ccc(CNC(=O)C(=O)NCC2CCCO2)cc1 (configuration not stated) returned HepG2 viability -21.4%, HT1080 IDH1KD tx 11.4%, TGFb SMAD3 inh 0.0%, KB-3-1 cytotox 18.4µM*, HT1080-NT tox 10.0% and KB-V1 MDR tox inactive.
For CC(=O)c1cc(-c2ccccc2)n(CC(=O)N2CCC(C)CC2)c1C the results were HepG2 viability 3.7%, HT1080 IDH1KD tx -0.5%, TGFb SMAD3 inh -18.8%, KB-3-1 cytotox inactive, HT1080-NT tox 20.3% and KB-V1 MDR tox 5.8µM*.
`Cc1cc(C)n(-c2ccc(Cl)c(C(=O)NCc3ccccc3)n2)n1` gave HepG2 viability -4.7%, HT1080 IDH1KD tx -22.5%, TGFb SMAD3 inh 8.4%, KB-3-1 cytotox inactive, HT1080-NT tox -0.8% and KB-V1 MDR tox 11.6µM*.
`COc1cc(/C=C(/C(=O)c2cccs2)c2nc3ccccc3[nH]2)cc(OC)c1O` gave HepG2 viability 12.6µM*, HT1080 IDH1KD tx inconclusive, TGFb SMAD3 inh inconclusive, KB-3-1 cytotox 3.66µM*, HT1080-NT tox inconclusive and KB-V1 MDR tox 20.6µM*.
`CSc1ccc(CCNC(=O)CCCn2c(=O)c3cccn3c3ccccc32)cc1` gave HepG2 viability -29.3% and TGFb SMAD3 inh 0.0%.
CCOc1ccc2nc(N3CCCC(C(=O)NCCCN4CC(C)CC(C)C4)C3)sc2c1 (configuration not stated) was read as HepG2 viability -94.5%, HT1080 IDH1KD tx inconclusive, TGFb SMAD3 inh inconclusive, KB-3-1 cytotox inconclusive, HT1080-NT tox 16.4µM* and KB-V1 MDR tox inactive.
COc1ccccc1/C=C/c1ccc2ccccc2n1 was read as HepG2 viability -30.8%, TGFb SMAD3 inh -11.6%, KB-3-1 cytotox inactive and KB-V1 MDR tox inactive.
CCCCCn1c(-c2ccc(OC)c(OC)c2)nc2ccccc21 was read as HepG2 viability -38.4%, TGFb SMAD3 inh inconclusive, KB-3-1 cytotox inactive and KB-V1 MDR tox inactive.
`COc1ccc(CC(=O)OCC(=O)N2N=C(c3ccccc3)CC2c2ccc(OC)cc2)cc1` (configuration not stated) gave HepG2 viability -1.8%, HT1080 IDH1KD tx 0.3%, TGFb SMAD3 inh inconclusive, KB-3-1 cytotox inactive, HT1080-NT tox 1.6% and KB-V1 MDR tox 20.6µM*.
Screening Cc1ccc(C)c(N(C(=O)c2csnn2)C(C(=O)NC2CCCC2)c2ccncc2)c1 (configuration not stated) returned HepG2 viability -2.7%, HT1080 IDH1KD tx -7.4%, TGFb SMAD3 inh -2.4%, KB-3-1 cytotox inactive, HT1080-NT tox -9.4% and KB-V1 MDR tox inactive.
Screening O=C(CCc1nc2ccccc2[nH]1)Nc1ccc(F)cc1 returned HepG2 viability 2.8%, HT1080 IDH1KD tx -0.3%, TGFb SMAD3 inh -2.9%, KB-3-1 cytotox inactive, HT1080-NT tox 24.1% and KB-V1 MDR tox 11.6µM*.
`CCOC(=O)c1cccc(NC(=O)CCC(=O)N2CC(C)Oc3ccc(C)cc32)c1` (configuration not stated) gave HepG2 viability -0.4%, TGFb SMAD3 inh -25.7%, KB-3-1 cytotox inactive and KB-V1 MDR tox inactive.

Bioassay records: PubChem, National Center for Advancing Translational Sciences (NCATS)
